Measured values published in PubChem BioAssay (NCI).
About 83,000 compounds went through this panel and 20% of them were active in at least one assay; those are over-represented in the sample as a whole.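 Step 1: grow cells in 96-well plates. Step 2: add test compound at a single concentration. Step 3: incubate 48 h. Step 4: record percent growth.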 Unmarked numbers belong to inactive results. Active and inactive are the calls of the source. Rule for the calls: active = growth percent below 10; inactive = the rest.

These compounds were tested on NCI-H460 lung (assay: NCI-60 one-dose screen, 48 h (100 = growth as untreated, 0 = no growth, -100 = all killed)). Settings: 10 µM unless noted.
NC(=S)N/N=C/C(=O)O was tested, and the growth was 99.6%.
CS(=O)(=O)c1ccc(-c2[nH]c3ccc(F)cc3c2/C=N/NC(N)=S)cc1 was tested, and the growth was 3.52% (active).
O=[N+]([O-])c1ccc(-c2cc3c(Nc4ccc(Cl)c(C(F)(F)F)c4)ncnc3s2)cc1 was tested, and the growth was 4.13% (active).
With COC(=O)c1ccc(CSc2nnc(-c3ccncc3)o2)cc1 the growth was 108%.
NS(=O)(=O)Oc1ccc(NC(=O)C23CC4CC(CC(C4)C2)C3)cc1Cl was tested, and the growth was 103%.
With O=C1N(c2ccccc2)C(=S)N[C@]12[C@H](c1ccccc1)C1CCCN1[C@]21C(=O)NC2C=CC(Cl)=C[C@H]21 (stereo not given in full) the growth was 102%.
For COc1ccc(-c2nc3ncccn3c2/C=C/C(=O)c2cc(OC)c(OC)c(OC)c2)cc1, the growth was -79.4% (active).
In the case of N#C/C(=C\c1ccc(Br)cc1)n1nnc2cc(Cl)c(Cl)cc21, the growth is reported as 56.7%.
O=S(=O)(Cc1ccccc1)c1nc2ccccc2s1 showed a growth of 103%.
Compound COc1ccc(-c2nnc(-c3ccc4c(c3)nc(-c3ccccc3)n4C3CCCCC3)o2)cc1 has a growth of 64.4%.
CN1CCC(=C2c3ccccc3C=Cc3ccccc32)CC1 showed a growth of 93.3%.
In the case of CNC(=O)NCC1OC(n2cnc3c(NC(=O)Nc4ccccc4)ncnc32)C2OC(C)(C)OC12 (stereo not given), the growth is reported as 101%.
COc1ccc(-c2cncnc2N)cc1OC showed a growth of 98.6%.
O=[N+]([O-])c1ccccc1C(O)Cc1ccc2ccccc2n1 (stereo not given) was tested, and the growth was 97.4%.
CCn1c(Sc2nnc(NC(C)=O)s2)nc2c1c(=O)n(C)c(=O)n2C showed a growth of 103%.
